Records with an inconclusive call do not appear. Entries that show only a call come without a potency. Activity calls are given as the source filed them. Calls follow the shape of the full dose curve; tested in HEK293 reporter line.
Potency is read from the fitted curve at half-maximal effect.

The first assay in a line: qHTS for Inhibitors of the Functional Ribonucleoprotein Complex (vRNP) of Lassa (LASV) Arenavirus: LASV Primary Screen - GLuc reporter signal (AID 1347082). Also: nearly all actives have a fitted effect of over 60% in size. The note with it: LASV minigenome vRNP, Gaussia luciferase reporter; series mostly up to 57.5 µM; activity change, negative = inhibition: at the top concentration.
As for `Cc1nccn1CC1CCc2c(c3ccccc3n2C)C1=O` (stereo unspecified), the Potency entry was “inactive”.
For `CNCCc1ccccn1`, the “activity change, negative = inhibition” value was -5.51% (inactive).
For `CC/C=C(\C(=O)N[C@@H]1C(=O)N2C(C(=O)OCOC(=O)C(C)(C)C)=C(COC(N)=O)CS[C@H]12)c1csc(N)n1`, the Potency entry is “inactive”.
Still for that read-out and setting: in the case of `Cc1ccnc2c1NC(=O)c1cccnc1N2C1CC1` it was “inactive”.
As to `NS(=O)(=O)c1cc2c(cc1C(F)(F)F)NCNS2(=O)=O`, the “activity change, negative = inhibition” value was -8.24% (inactive).
As to `C[C@@H](O)[C@H]1C(=O)N2C(C(=O)O)=C(S[C@@H]3CN[C@H](C(=O)N(C)C)C3)[C@H](C)[C@H]12`, the Potency result is “inactive”.
Consider `CCCCC1=NC2(CCCC2)C(=O)N1Cc1ccc(-c2ccccc2-c2nn[nH]n2)cc1`, for which the “activity change, negative = inhibition” value was -51.2% (inactive).
Still for that read-out and setting: in the case of `CO[C@@H](C(=O)N1Cc2[nH]nc(NC(=O)c3ccc(N4CCN(C)CC4)cc3)c2C1)c1ccccc1` it was 4.64% (inactive).
Turning to `O=C(O)c1ccc(-n2nc(-c3ccccc3O)nc2-c2ccccc2O)cc1`, the Potency entry was “inactive”.
Still for that read-out and setting: in the case of `CN(C)CCC=C1c2ccccc2C=Cc2ccccc21` it was “inactive”; in that of `O=C1CCC(N2C(=O)c3ccccc3C2=O)C(=O)N1` (stereo unspecified), “inactive”; in that of `N=c1nc(N2CCCCC2)cc(N)n1O`, “inactive”.
`Cn1cnc2c(F)c(Nc3ccc(Br)cc3Cl)c(C(=O)NOCCO)cc21`: the “activity change, negative = inhibition” value is -0.713% (inactive).
Take `O=C1N=C(O)CN1/N=C/c1ccc(-c2ccc([N+](=O)[O-])cc2)o1`: the Potency entry was “inactive”.
On the same count and under the same terms, in the case of `COC(=O)[C@H]1[C@H]2C[C@@H]3c4[nH]c5cc(OC)ccc5c4CCN3C[C@H]2C[C@@H](OC(=O)c2cc(OC)c(OC)c(OC)c2)[C@@H]1OC` it was “inactive”; in that of `CCCCNC(=O)NS(=O)(=O)c1ccc(C)cc1`, “inactive”.
Same read-out and setting: as for `CC(C)C[C@H](NC(=O)[C@H](Cc1ccccc1)NC(=O)c1cnccn1)B(O)O`, the figure is 485 nM (active); as for `CC1(C)NC(=O)N(c2ccc([N+](=O)[O-])c(C(F)(F)F)c2)C1=O`, “inactive”; as for `CC(C)(C#N)c1cc(Cn2cncn2)cc(C(C)(C)C#N)c1`, “inactive”.
Turning to `Cc1ccsc1C(=CCCN1CCC[C@@H](C(=O)O)C1)c1sccc1C`, the “activity change, negative = inhibition” value is 14.1% (inactive).
For the molecule `CCC(C)n1ncn(-c2ccc(N3CCN(c4ccc(OC[C@H]5CO[C@](Cn6cncn6)(c6ccc(Cl)cc6Cl)O5)cc4)CC3)cc2)c1=O` (stereo partly specified), the Potency entry was “inactive”.
Consider `C[C@@H](NCCCc1cccc(C(F)(F)F)c1)c1cccc2ccccc12`, for which the Potency result is “inactive”.
On to `CCC(=O)O[C@H]1[C@H](O[C@@H]2[C@@H](C)[C@H](O[C@H]3C[C@@](C)(OC)[C@@H](O)[C@H](C)O3)[C@@H](C)C(=O)O[C@H](CC)[C@@](C)(O)[C@H](O)[C@@H](C)C(=O)[C@H](C)C[C@@]2(C)O)O[C@H](C)C[C@@H]1N(C)C`, for which the “activity change, negative = inhibition” value is 2.14% (inactive).
As to `Nc1nc2c(ncn2COCCO)c(=O)[nH]1`, the Potency result was “inactive”.
Turning to `C[C@@H]1C[C@H]2[C@@H]3CCC4=CC(=O)C=C[C@]4(C)[C@@]3(F)[C@@H](O)C[C@]2(C)[C@@]1(O)C(=O)CO`, the “activity change, negative = inhibition” value was 8.95% (inactive).
On to `CC(=O)OCC(CCn1cnc2cnc(N)nc21)COC(C)=O`, for which the Potency result is “inactive”.
For the molecule `CCOc1ccc2ccccc2c1C(=O)N[C@@H]1C(=O)N2[C@@H]1SC(C)(C)[C@@H]2C(=O)O`, the “activity change, negative = inhibition” value is -19.5% (inactive).
Regarding `O=C(OC1C[C@H]2CC[C@@H](C1)[N+]21CCCC1)C(O)(c1ccccc1)c1ccccc1` (stereo partly specified), the “activity change, negative = inhibition” value was 46.7% (inactive).
On to `CCCN[C@H]1CCc2nc(N)sc2C1`, for which the Potency result is “inactive”.
On to `N[C@@H](Cc1cc(I)c(Oc2cc(I)c(O)c(I)c2)c(I)c1)C(=O)O`, for which the Potency entry is “inactive”.
Take `COC(=O)[C@@H]1CC2=CC(=O)CC[C@]2(C)[C@@]23O[C@@H]2C[C@@]2(C)[C@@H](CC[C@@]24CCC(=O)O4)[C@H]13`: the “activity change, negative = inhibition” value was 5.61% (inactive).
Consider `CC(C)(C(=O)O)c1ccc(C(O)CCCN2CCC(C(O)(c3ccccc3)c3ccccc3)CC2)cc1` (stereo unspecified), for which the Potency entry was “inactive”.
Regarding `COc1nc(N)nc2c1ncn2[C@@H]1O[C@H](CO)[C@@H](O)[C@@H]1O`, the Potency entry is “inactive”.
Turning to `CN(N=O)C(=O)N[C@@H]1[C@@H](O)[C@H](O)[C@@H](CO)O[C@@H]1O`, the “activity change, negative = inhibition” value is 1.24% (inactive).
On the same count and under the same terms, as for `O[C@@H]1CO[C@H]2[C@@H]1OC[C@@H]2O`, the figure is -1.55% (inactive).
As for `O=C1CCc2cc(OCCCCc3nnnn3C3CCCCC3)ccc2N1`, the Potency result is “inactive”.
In the case of `CN(C)C(=N)N=C(N)N`, the Potency entry was “inactive”.
Still for that read-out and setting: in the case of `Nc1nnc(-c2cccc(Cl)c2Cl)c(N)n1` it was “inactive”.

The next assay can be described thus: qHTS for Inhibitors of the Functional Ribonucleoprotein Complex (vRNP) of Lassa (LASV) Arenavirus: Viability assay - alamar blue signal for LASV Primary Screen (AID 1347083). Also: nearly all actives have a fitted effect of over 80% in size. The note with it: cell viability, alamar blue fluorescence (LASV minigenome counter-screen); series mostly up to 57.5 µM; activity change, negative = reduced viability: at the top concentration.
In the case of `Cc1nccn1CC1CCc2c(c3ccccc3n2C)C1=O` (stereo unspecified), the Potency result was “inactive”.
For the molecule `CNCCc1ccccn1`, the “activity change, negative = reduced viability” value was 0.86% (inactive).
With `CC/C=C(\C(=O)N[C@@H]1C(=O)N2C(C(=O)OCOC(=O)C(C)(C)C)=C(COC(N)=O)CS[C@H]12)c1csc(N)n1`, the Potency result is “inactive”.
`Cc1ccnc2c1NC(=O)c1cccnc1N2C1CC1`: the “activity change, negative = reduced viability” value is -1.89% (inactive).
On the same count and under the same terms, in the case of `NS(=O)(=O)c1cc2c(cc1C(F)(F)F)NCNS2(=O)=O` it was -3.04% (inactive).
Consider `C[C@@H](O)[C@H]1C(=O)N2C(C(=O)O)=C(S[C@@H]3CN[C@H](C(=O)N(C)C)C3)[C@H](C)[C@H]12`, for which the Potency entry is “inactive”.
Take `CCCCC1=NC2(CCCC2)C(=O)N1Cc1ccc(-c2ccccc2-c2nn[nH]n2)cc1`: the “activity change, negative = reduced viability” value was -2.7% (inactive).
On to `CO[C@@H](C(=O)N1Cc2[nH]nc(NC(=O)c3ccc(N4CCN(C)CC4)cc3)c2C1)c1ccccc1`, for which the Potency is 4850 nM (active).
Regarding `O=C(O)c1ccc(-n2nc(-c3ccccc3O)nc2-c2ccccc2O)cc1`, the “activity change, negative = reduced viability” value is -38.5% (inactive).
As for `CN(C)CCC=C1c2ccccc2C=Cc2ccccc21`, the Potency result is “inactive”.
Same read-out and setting: as for `O=C1CCC(N2C(=O)c3ccccc3C2=O)C(=O)N1` (stereo unspecified), the entry is “inactive”.
In the case of `N=c1nc(N2CCCCC2)cc(N)n1O`, the Potency entry is “inactive”.
Turning to `Cn1cnc2c(F)c(Nc3ccc(Br)cc3Cl)c(C(=O)NOCCO)cc21`, the “activity change, negative = reduced viability” value was -0.945% (inactive).
For the molecule `O=C1N=C(O)CN1/N=C/c1ccc(-c2ccc([N+](=O)[O-])cc2)o1`, the Potency result was “inactive”.
Still for that read-out and setting: as for `COC(=O)[C@H]1[C@H]2C[C@@H]3c4[nH]c5cc(OC)ccc5c4CCN3C[C@H]2C[C@@H](OC(=O)c2cc(OC)c(OC)c(OC)c2)[C@@H]1OC`, the entry is “inactive”.
Still for that read-out and setting: as for `CCCCNC(=O)NS(=O)(=O)c1ccc(C)cc1`, the entry is “inactive”.
Still for that read-out and setting: in the case of `CC(C)C[C@H](NC(=O)[C@H](Cc1ccccc1)NC(=O)c1cnccn1)B(O)O` it was 217 nM (active); in that of `CC1(C)NC(=O)N(c2ccc([N+](=O)[O-])c(C(F)(F)F)c2)C1=O`, “inactive”.
Take `CC(C)(C#N)c1cc(Cn2cncn2)cc(C(C)(C)C#N)c1`: the Potency entry is “inactive”.
As for `Cc1ccsc1C(=CCCN1CCC[C@@H](C(=O)O)C1)c1sccc1C`, the “activity change, negative = reduced viability” value was 7.55% (inactive).
On to `CCC(C)n1ncn(-c2ccc(N3CCN(c4ccc(OC[C@H]5CO[C@](Cn6cncn6)(c6ccc(Cl)cc6Cl)O5)cc4)CC3)cc2)c1=O` (stereo partly specified), for which the Potency result was “inactive”.
Same read-out and setting: in the case of `C[C@@H](NCCCc1cccc(C(F)(F)F)c1)c1cccc2ccccc12` it was “inactive”.
As for `CCC(=O)O[C@H]1[C@H](O[C@@H]2[C@@H](C)[C@H](O[C@H]3C[C@@](C)(OC)[C@@H](O)[C@H](C)O3)[C@@H](C)C(=O)O[C@H](CC)[C@@](C)(O)[C@H](O)[C@@H](C)C(=O)[C@H](C)C[C@@]2(C)O)O[C@H](C)C[C@@H]1N(C)C`, the “activity change, negative = reduced viability” value was 17.2% (inactive).
`Nc1nc2c(ncn2COCCO)c(=O)[nH]1`: the Potency result was “inactive”.
Regarding `C[C@@H]1C[C@H]2[C@@H]3CCC4=CC(=O)C=C[C@]4(C)[C@@]3(F)[C@@H](O)C[C@]2(C)[C@@]1(O)C(=O)CO`, the “activity change, negative = reduced viability” value is -5.42% (inactive).
Take `CC(=O)OCC(CCn1cnc2cnc(N)nc21)COC(C)=O`: the Potency result was “inactive”.
With `CCOc1ccc2ccccc2c1C(=O)N[C@@H]1C(=O)N2[C@@H]1SC(C)(C)[C@@H]2C(=O)O`, the “activity change, negative = reduced viability” value is -0.168% (inactive).
On the same count and under the same terms, in the case of `O=C(OC1C[C@H]2CC[C@@H](C1)[N+]21CCCC1)C(O)(c1ccccc1)c1ccccc1` (stereo partly specified) it was 10.9% (inactive).
As to `CCCN[C@H]1CCc2nc(N)sc2C1`, the Potency result is “inactive”.
`N[C@@H](Cc1cc(I)c(Oc2cc(I)c(O)c(I)c2)c(I)c1)C(=O)O`: the Potency result is “inactive”.
As to `COC(=O)[C@@H]1CC2=CC(=O)CC[C@]2(C)[C@@]23O[C@@H]2C[C@@]2(C)[C@@H](CC[C@@]24CCC(=O)O4)[C@H]13`, the “activity change, negative = reduced viability” value was -3.52% (inactive).
`CC(C)(C(=O)O)c1ccc(C(O)CCCN2CCC(C(O)(c3ccccc3)c3ccccc3)CC2)cc1` (stereo unspecified): the Potency result is “inactive”.
Turning to `COc1nc(N)nc2c1ncn2[C@@H]1O[C@H](CO)[C@@H](O)[C@@H]1O`, the Potency result was “inactive”.
In the case of `CN(N=O)C(=O)N[C@@H]1[C@@H](O)[C@H](O)[C@@H](CO)O[C@@H]1O`, the “activity change, negative = reduced viability” value is 8.43% (inactive).
As to `O[C@@H]1CO[C@H]2[C@@H]1OC[C@@H]2O`, the “activity change, negative = reduced viability” value is 9.52% (inactive).
For the molecule `O=C1CCc2cc(OCCCCc3nnnn3C3CCCCC3)ccc2N1`, the Potency entry was “inactive”.
Regarding `CN(C)C(=N)N=C(N)N`, the Potency result was “inactive”.
On the same count and under the same terms, in the case of `Nc1nnc(-c2cccc(Cl)c2Cl)c(N)n1` it was “inactive”.
